# Measured values taken from PubChem BioAssay.
# Results filed as inconclusive are left out. For some assays here: Measured potencies and affinities stand elsewhere. Active and inactive are the calls of the source.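 How the source made its calls, unless noted: active means compounds killing one labelled cell type while sparing the other, by normalised counts and ratio limits, not self-fluorescent; inactive means the rest.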
# Assays:
# [1] = polyglutamine-triggered caspase-3 activation inhibitors, cell-based (AID 1583); conditions: polyglutamine-induced caspase-3 activation, cell assay; stronger effect = higher value;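 tested at 10 µM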
# [2] = suppressors of polyQ aggregation in yeast, 75Q-TubU reporter (AID 1593); conditions: Yeast 75Q polyglutamine aggregation reporter
# [3] = protection of motor neurons from glutamate death, cell-based, TUNEL DNA degradation staining, MNGlu (AID 1594; call rule not given here); conditions: glutamate-induced death, at 1 µM, stronger effect = higher value
# [4] = rescue of polyQ-huntingtin neuronal dysfunction in worms, whole organism, C. elegans mechanosensory neurons, N-terminal huntingtin (AID 1599); conditions: touch response, stronger effect = higher value
# [5] = inhibitors of mitochondrial cytochrome c release, biochemical, purified mitochondria (AID 1603); conditions: stronger effect = lower value;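 further: mouse liver mitochondria challenged with calcium chloride; signal normalized to the plate average as 100%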
# [6] = inhibitors of polyQ protein aggregation (AID 1604); conditions: polyglutamine-induced protein aggregation inhibition assay; stronger effect = higher value; tested at 2.5 µM
# [7] = enhancers of glutamate uptake in motor neurons, MN-1 cell line (AID 1612); conditions: MN-1 motor neuron cells, stronger effect = higher value;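 further: tested at 1 µM final; 0% = mean of DMSO vehicle wells on each plate; positive means more glutamate uptake than control and negative means less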
# [8] = reducers of polyQ inclusions in PC12 cells, cell-based, NGF-treated PC12, GFPQ80 (AID 1614); conditions: PC12 NGF-treated GFP-polyQ80 inclusion reduction;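 further: lower means fewer inclusions and 0 means no inclusions at all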
# [9] = suppressors of polyglutamine aggregation in yeast, 75Q-TubH (AID 1616); conditions: S. cerevisiae 75Q-TubH polyglutamine aggregation suppression; stronger effect = higher value
# [10] = liver-stage malaria parasite growth inhibition, primary screen, cell-based, HepG2, luciferase luminescence, HepG2 viability (AID 624349; in the data active means parasite load remaining mostly below about 12%, no sharp cut-off; inactive means mostly above about 10%;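 further: 100% = mean of DMSO negative control wells on the same plate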); conditions: P. berghei liver stage in HepG2, luciferase luminescence, concentration not given here; parasite load remaining: stronger effect = lower value; viability: measured here: HepG2 viability without parasites
# [11] = differential killing of epithelial or mesenchymal cells, primary screen, imaging, PC-3E GFP, TEM4-18 mCherry, co-culture (AID 1345086); conditions: imaging cell counts, at 1 µM; for red/green cell ratio (normalised): actives lie on both sides, counts scaled to control wells, 1 = unselective;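 on all read-outs here: cells exposed to compound for 72 h before imaging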;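 on red/green cell ratio (normalised): normalised mesenchymal count divided by normalised epithelial count so high means epithelial killing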
# [12] = molecular target: NAD(+) hydrolase SARM1 (Homo sapiens) (UniProt Q6SZW1); assay: SARM1 TIR NADase inhibitors, cell lysate, NAD-Glo luminescence (AID 1508614;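 active means compound whose remaining NAD level is above about 45 nM, limit read from the data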); conditions: SAM-TIR HEK293T lysate NADase, at 1 µM, stronger effect = higher value
# [13] = molecular target: Mitogen-activated protein kinase 7 (Homo sapiens) (UniProt Q13164); assay: ERK5 transactivation activators in reporter cells, primary screen, cell-based, HTS (AID 1508626;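 active means luciferase signal above three times the same-plate solvent-only control wells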;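 further: luciferase driven by Gal4-ERK5 fusion binding five Gal4 sites before minimal TATA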); conditions: HeLa Gal4-ERK5 transactivation, 18 h, at 5 µM, stronger effect = higher value
# [14] = protection against mutant huntingtin cytotoxicity, PC12 cells, LDH release (AID 1610); conditions: PC12 mutant huntingtin toxicity, final LDH at 4 uM, stronger effect = lower value
# [15] = mitochondrial permeability transition inhibitors (AID 1580; call rule not given here); conditions: isolated mitochondria, permeability transition inhibition
# [16] = measured here: epithelial PC-3E GFP cell survival
# [17] = measured here: mesenchymal TEM4-18 mCherry cell survival
# Sequence of Mitogen-activated protein kinase 7 (Homo sapiens) (Q13164 whole entry, looked up, the tested form may be a part): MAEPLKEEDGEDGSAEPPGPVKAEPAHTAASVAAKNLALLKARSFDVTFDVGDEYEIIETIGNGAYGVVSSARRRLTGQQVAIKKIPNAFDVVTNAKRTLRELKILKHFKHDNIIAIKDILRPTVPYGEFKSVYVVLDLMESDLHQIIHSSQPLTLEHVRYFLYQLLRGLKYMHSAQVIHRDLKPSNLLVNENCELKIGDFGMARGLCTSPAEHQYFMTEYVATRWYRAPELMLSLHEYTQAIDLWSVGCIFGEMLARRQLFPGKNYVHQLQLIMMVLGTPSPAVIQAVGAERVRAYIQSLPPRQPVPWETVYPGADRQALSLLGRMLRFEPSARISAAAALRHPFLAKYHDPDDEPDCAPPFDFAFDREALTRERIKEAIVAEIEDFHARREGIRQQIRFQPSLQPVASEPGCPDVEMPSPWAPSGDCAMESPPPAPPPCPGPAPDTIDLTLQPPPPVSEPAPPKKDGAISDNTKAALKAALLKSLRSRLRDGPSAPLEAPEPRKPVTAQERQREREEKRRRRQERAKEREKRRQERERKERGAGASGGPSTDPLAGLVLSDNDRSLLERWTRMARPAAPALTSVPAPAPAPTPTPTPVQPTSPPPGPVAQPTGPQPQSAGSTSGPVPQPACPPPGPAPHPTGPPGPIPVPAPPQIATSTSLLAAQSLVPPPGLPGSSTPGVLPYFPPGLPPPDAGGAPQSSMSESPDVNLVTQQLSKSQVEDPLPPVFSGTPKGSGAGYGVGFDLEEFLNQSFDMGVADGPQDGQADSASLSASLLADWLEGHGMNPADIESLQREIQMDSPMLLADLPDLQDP
# Sequence of NAD(+) hydrolase SARM1 (Homo sapiens) (Q6SZW1 whole entry, looked up, the tested form may be a part): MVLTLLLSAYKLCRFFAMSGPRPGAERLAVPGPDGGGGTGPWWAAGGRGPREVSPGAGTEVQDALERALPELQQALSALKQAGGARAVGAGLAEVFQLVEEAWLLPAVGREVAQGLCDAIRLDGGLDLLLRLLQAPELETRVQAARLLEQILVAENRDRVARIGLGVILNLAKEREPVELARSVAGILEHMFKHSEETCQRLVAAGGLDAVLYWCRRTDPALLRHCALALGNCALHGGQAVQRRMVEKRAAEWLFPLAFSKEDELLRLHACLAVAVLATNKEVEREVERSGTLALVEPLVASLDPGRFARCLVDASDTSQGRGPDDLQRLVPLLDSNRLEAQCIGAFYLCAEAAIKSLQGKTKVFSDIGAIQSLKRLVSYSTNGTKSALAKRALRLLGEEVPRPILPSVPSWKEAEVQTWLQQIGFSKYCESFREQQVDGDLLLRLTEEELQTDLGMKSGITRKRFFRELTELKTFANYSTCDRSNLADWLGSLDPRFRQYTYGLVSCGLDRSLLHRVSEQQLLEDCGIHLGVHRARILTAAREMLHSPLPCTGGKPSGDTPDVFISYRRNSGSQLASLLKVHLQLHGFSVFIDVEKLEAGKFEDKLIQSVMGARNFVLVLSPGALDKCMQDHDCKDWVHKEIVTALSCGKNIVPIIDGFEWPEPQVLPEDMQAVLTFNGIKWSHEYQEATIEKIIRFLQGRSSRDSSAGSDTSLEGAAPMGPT
compound,measurement,setting,value
Nc1ccc(C(=O)O)c(O)c1 (tested in a mixture with another compound),inhibition,[1],-9.55%
same,score,[2],1.25
same,protection,[3],60% (active)
same,rescue above control,[4],-2.24
same,cytochrome c release ratio,[5],0.96
same,inhibition of aggregation,[6],69%
same,glutamate uptake change,[7],-12.2%
same,inclusion score,[8],2
same,aggregation suppression score,[9],1.1
same,parasite load remaining,[10],155% (inactive)
same,viability,[10],85.3%
same,red/green cell ratio (normalised),[11],0.93 (inactive)
same,normalised cell number,[11]; [16],1.14
same,normalised cell number,[11]; [17],1.06
same,remaining NAD,[12],10 nM (inactive)
COc1cc(O)c(C(=O)/C=C/c2ccc(OC)c(O)c2)c(OC)c1,red/green cell ratio (normalised),[11],1.01 (inactive)
same,normalised cell number,[11]; [16],0.89
same,normalised cell number,[11]; [17],0.9
same,luciferase signal,[13],84 AU (inactive)
CNC(C)[C@@H]1CC[C@@H](N)[C@@H](OC2[C@@H](N)C[C@@H](N)[C@H](OC3OC[C@](C)(O)[C@H](NC)[C@H]3O)[C@H]2O)O1 (some centres undefined),inhibition,[1],-0.7%
same,score,[2],1.63
same,rescue above control,[4],-1.8
same,cytochrome c release ratio,[5],2.33
same,inhibition of aggregation,[6],66.7%
same,glutamate uptake change,[7],1.4%
same,inclusion score,[8],2
same,aggregation suppression score,[9],1.62
same,red/green cell ratio (normalised),[11],1.29 (inactive)
same,normalised cell number,[11]; [16],1.02
same,normalised cell number,[11]; [17],1.32
same,remaining NAD,[12],10 nM (inactive)
same,luciferase signal,[13],28 AU (inactive)
CCCc1cc(OC)c2c(c1)OCO2,red/green cell ratio (normalised),[11],1.07 (inactive)
same,normalised cell number,[11]; [16],0.92
same,normalised cell number,[11]; [17],0.98
same,luciferase signal,[13],216 AU (inactive)
COc1cc(OC)c(C(C)=O)c(O)c1C,red/green cell ratio (normalised),[11],0.96 (inactive)
same,normalised cell number,[11]; [16],0.98
same,normalised cell number,[11]; [17],0.94
same,luciferase signal,[13],32 AU (inactive)
OCC(S)CS (centres undefined),inhibition,[1],11.1%
same,score,[2],-0.34
same,rescue above control,[4],28.1
same,cytochrome c release ratio,[5],0.92
same,inhibition of aggregation,[6],68.7%
same,normalised LDH release,[14],0.667
same,glutamate uptake change,[7],23.2%
same,aggregation suppression score,[9],-0.815
same,red/green cell ratio (normalised),[11],1.01 (inactive)
same,normalised cell number,[11]; [16],0.72
same,normalised cell number,[11]; [17],0.73
same,remaining NAD,[12],10 nM (inactive)
same,luciferase signal,[13],92 AU (inactive)
CC(CCC(=O)O)[C@H]1CCC2C3C[C@H](O)[C@@H]4C[C@H](O)CC[C@]4(C)C3CC[C@@]21C (some centres undefined),red/green cell ratio (normalised),[11],0.83 (inactive)
same,normalised cell number,[11]; [16],1.24
same,normalised cell number,[11]; [17],1.03
same,luciferase signal,[13],60 AU (inactive)
CC1(C)C(=O)C=C[C@@]2(C)C1CC(=O)[C@]1(C)C2CC[C@@]2(C)[C@H](c3ccoc3)OC(=O)[C@H]3O[C@]321 (some centres undefined),red/green cell ratio (normalised),[11],1.47 (inactive)
same,normalised cell number,[11]; [16],0.82
same,normalised cell number,[11]; [17],1.21
same,luciferase signal,[13],16 AU (inactive)
CC(=O)OCC(=O)[C@@]1(O)CCC2C3CCC4=CC(=O)C=C[C@]4(C)[C@@]3(F)[C@@H](O)C[C@@]21C (some centres undefined),red/green cell ratio (normalised),[11],0.75 (inactive)
same,normalised cell number,[11]; [16],1.27
same,normalised cell number,[11]; [17],0.95
same,luciferase signal,[13],76 AU (inactive)
O=C(O)c1cc(=O)c(O)c2c(O)c(O)c(O)cc2c1,red/green cell ratio (normalised),[11],0.85 (inactive)
same,normalised cell number,[11]; [16],1.11
same,normalised cell number,[11]; [17],0.94
same,luciferase signal,[13],100 AU (inactive)
CC(=O)OC/C=C(\C)CC/C=C(\C)CC/C=C(\C)CC/C=C(\C)CC/C=C(\C)CC/C=C(\C)CC/C=C(\C)CC/C=C(\C)CCC=C(C)C,red/green cell ratio (normalised),[11],0.99 (inactive)
same,normalised cell number,[11]; [16],1.05
same,normalised cell number,[11]; [17],1.04
same,luciferase signal,[13],84 AU (inactive)
S=c1ccss1,red/green cell ratio (normalised),[11],1.04 (inactive)
same,normalised cell number,[11]; [16],1.15
same,normalised cell number,[11]; [17],1.2
same,luciferase signal,[13],52 AU (inactive)
COc1ccc(-c2coc3c(O)c(O)c(OC)cc3c2=O)cc1,red/green cell ratio (normalised),[11],0.97 (inactive)
same,normalised cell number,[11]; [16],1.12
same,normalised cell number,[11]; [17],1.09
same,luciferase signal,[13],88 AU (inactive)
CC1=CC(=O)C2C(C)(C)CCC[C@]2(C)[C@@]1(O)CCc1ccoc1 (some centres undefined),red/green cell ratio (normalised),[11],1.02 (inactive)
same,normalised cell number,[11]; [16],0.94
same,normalised cell number,[11]; [17],0.96
same,luciferase signal,[13],128 AU (inactive)
CN(C)CC(=O)OC[C@@H](O)[C@@H](O)[C@H](O)[C@@H](O)C(=O)O,red/green cell ratio (normalised),[11],1.02 (inactive)
same,normalised cell number,[11]; [16],1.08
same,normalised cell number,[11]; [17],1.1
same,luciferase signal,[13],36 AU (inactive)
COc1ccc(-c2oc3cc(OC)c(OC)c(OC)c3c(=O)c2OC)cc1,red/green cell ratio (normalised),[11],1.04 (inactive)
same,normalised cell number,[11]; [16],1.02
same,normalised cell number,[11]; [17],1.05
same,luciferase signal,[13],72 AU (inactive)
Cc1c(S(=O)(=O)O)oc2c1C(=O)C(=O)c1c-2ccc2c1CCCC2(C)C,red/green cell ratio (normalised),[11],0.95 (inactive)
same,normalised cell number,[11]; [16],1.24
same,normalised cell number,[11]; [17],1.18
same,luciferase signal,[13],48 AU (inactive)
CC[C@@H](C(=O)[C@@H](C)[C@@H](O)[C@H](C)[C@@H]1O[C@@H]([C@@H](CC)C(=O)O)CC[C@@H]1C)[C@H]1OC2(C=C[C@@H](O)[C@]3(CC[C@@](C)([C@H]4CC[C@](O)(CC)[C@H](C)O4)O3)O2)[C@H](C)C[C@@H]1C (some centres undefined),EC50,[15],100 nM (active)
same,inhibition,[1],40.3%
same,score,[2],0.53
same,rescue above control,[4],-3.48
same,cytochrome c release ratio,[5],1.06
same,inhibition of aggregation,[6],61.1%
same,glutamate uptake change,[7],-41.6%
same,aggregation suppression score,[9],0.25
same,parasite load remaining,[10],-5.04% (inactive)
same,viability,[10],82%
same,red/green cell ratio (normalised),[11],0.65 (active)
same,normalised cell number,[11]; [16],0.55
same,normalised cell number,[11]; [17],0.36
same,luciferase signal,[13],36 AU (inactive)
O=C1C=CC(=O)c2c(O)c(Cl)c(Cl)c(O)c21,red/green cell ratio (normalised),[11],1 (inactive)
same,normalised cell number,[11]; [16],1.04
same,normalised cell number,[11]; [17],1.04
same,luciferase signal,[13],12 AU (inactive)
C=C[C@@]1(C)CC(=O)[C@@]2(O)[C@](C)(O1)[C@@H](O)[C@@H](O)C1C(C)(C)CC[C@H](O)[C@@]12C (some centres undefined),red/green cell ratio (normalised),[11],1.15 (inactive)
same,normalised cell number,[11]; [16],0.91
same,normalised cell number,[11]; [17],1.05
same,luciferase signal,[13],80 AU (inactive)
